Pf Dd2 inh: qHTS Primary assay for Inhibitors of Plasmodium falciparum Dd2 growth in vitro; P. falciparum Dd2 growth, SYBR Green, 72 h; Potency, µM (series often up to 28.9 µM), inactives show top-dose activity, negative = inhibition, most hits filed as inhibitors; 4.3% of 120,000 active; AID 1347417, 2020; active = well fitted inhibition curve with a large enough effect;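 also: plate controls were DMSO vehicle for no effect and reference drug for full effect; nearly all actives have a fitted effect of over 65% in size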
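Readout: SYBR Green fluorescence, 485 nm excitation, 535 nm emission, after ~16 h lysis at 37C. Before that, Dd2-infected red cells (2.5% hematocrit) grew 72 h with compound, 29 uM top final concentration.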
An asterisk follows results filed as active; i = inactive; [ ] = dose if it differs, or a comment. The entries come from a sample that favours hits as a whole. Potency is read from the fitted curve at half-maximal effect.

SMILES	Pf Dd2 inh
CN(Cc1ccc(-c2ccccc2)cc1)Cc1cccc(F)c1	-11%[44.1 µM]
O=C1CCCN1CCN1CCOc2c(O)cc(-c3csc4ccccc34)cc2C1	11µM*
CC(C)(C)OC(=O)N1CCC(c2c(C(=O)Nc3ccc4c(c3)OCCO4)cnn2-c2ccccc2)CC1	7.9µM*
Cn1c([C@H]2CCN(S(=O)(=O)c3cccc4cccnc34)C2)nc2ccccc21	-7%[44.1 µM]
COc1ccc(C(=O)N2CCCC3(COc4ccccc4C(=O)N3)C2)cc1 (stereo not drawn)	-11%
CC1CCC(NC(=O)CN2C(=O)NC3(CCCCC3)C2=O)CC1 (stereo not drawn)	22%
O=C(Cc1ccccc1)N1CCC2(CCCN(C3CCOCC3)C2=O)C1 (stereo not drawn)	0%
CC1=C[C@@H](CO)[C@H](C(C)C)C[C@H]1CC(=O)NCc1ccc(F)cc1	8%[44.1 µM]
CC1=C[C@@H](CC#N)[C@H](C(C)C)C[C@H]1CC(=O)NCc1ccccc1	i
CC[C@@]1(O)CCN(C(=O)c2cccc(OCc3cccc(F)c3)c2)C[C@H]1O	-1%
O=C(CCC1CCCC1)N1CCC(c2nc(C3CCOCC3)no2)C1 (stereo not drawn)	i
CCOC(=O)C1CCN(C(=O)Cn2ncc3c4ccccc4n(Cc4ccccc4F)c3c2=O)CC1	-15%
COc1cccc(C(=O)NCCn2ccn3nc(-c4ccc(C)cc4C)cc3c2=O)c1OC	i
O=C(c1ccccc1OCC1CCCN(Cc2ccc(F)cc2Cl)C1)N1CCOCC1 (stereo not drawn)	i
CCCOc1ccc(-c2nn(-c3ccccc3)cc2C2NC(=O)NC(C)=C2C(=O)OC)cc1 (stereo not drawn)	10µM*
COc1ccc(CNC(=O)C(=O)Nc2cc(Cl)ccc2OC)cc1	i
COCCNC(=O)[C@@H]1C[C@H](Oc2ccccc2)CN1C(=O)CCc1ccccc1	0%
CCN1c2cc(C(=O)NC3CCCC3)ccc2C(=O)N2CCCCCC21 (stereo not drawn)	i
O=C(Cc1ccccc1Cl)N1CCC(c2n[nH]c(=O)n2Cc2ccc(F)cc2)CC1	-13%
Cc1ccsc1C(=O)NCC1(C)CCOCC1	25%
N#Cc1cccc(-c2cn3c(n2)N(C(=O)c2ccncc2)CCC3)c1	i
O=C1N[C@@H]2CCN(C(=O)COc3ccccc3)[C@@H]2C(=O)N1c1ccc(Oc2ccccc2)cc1	-16%
COc1ccc2cc1Nc1ccc(cc1)C[C@H](NCc1ccncc1)C(=O)N(C)[C@H](C(=O)NCc1ccc(OC(F)(F)F)cc1)C2	-20%
COc1ccc(CC(=O)NC2CCN(c3cc(-c4ccc(Cl)cc4)[nH]n3)CC2)cc1	-15%
O=C(c1ccccc1F)N1CCC2(CC1)CC(OCC1CC1)CCO2 (stereo not drawn)	-8%
SMILES	Pf Dd2 inh
O=C(c1ccccc1F)N1CCC(N2C(=O)C(O)C23CCCCC3)CC1 (stereo not drawn)	-8%
CCOc1cc2c(cc1OCC)C(CC(=O)O)N(C(=O)Nc1ccccc1C(F)(F)F)CC2 (stereo not drawn)	27%
CN(C(=O)Cc1cccc(Cl)c1)C1CCc2ccccc21 (stereo not drawn)	i
O=C(NCCCN1CCN(c2ccc(F)cc2)CC1)Nc1ccccc1Cl	7.9µM*
COc1ccccc1-c1noc(CCC(=O)N2CC[C@@](C)(O)[C@@H](O)C2)n1	-3%
Cc1cccc(C)c1-n1ncc(C(=O)O)c1C1CCN(C(=O)OC(C)(C)C)CC1	-2%
Cc1ccc(C(=O)N2CCC(c3c[nH]c4ccccc34)(c3c[nH]c4ccccc34)CC2)cc1	2µM*
Cc1cc(N2CCN(C(=O)C(c3ccc(F)cc3)N(C)C)CC2)cc(C)n1 (stereo not drawn)	-12%
CCCNC(=O)c1c(NC(=O)c2ccccc2)sc2c1CCC(C(C)(C)C)C2 (stereo not drawn)	11µM*
O=C(c1ccno1)N1C[C@@H](F)[C@@H](OCc2nc3ccc(F)cc3[nH]2)C1	-29%[44.1 µM]
CC(C)(C)OC(=O)N1CCC(Cn2c(=O)[nH]c3cccnc32)CC1	-18%[44.1 µM]
COC1CN(C2CCN(C(=O)c3ccoc3)CC2)C12CCOCC2 (stereo not drawn)	-24%
CC(NC(=O)c1cn(C2CCC(N)CC2)nn1)c1ncnn1C (stereo not drawn)	-15%
Cc1cnc(CC2CCN(C(=O)C3CC3)C2)n1C1CC1 (stereo not drawn)	i
COc1ccc(NC(=O)c2ccc(-c3nc(CSc4ccccc4)c(C)o3)cc2)cc1OC	i
O=C(NCCCN1CCCCCC1)c1ccc2c(c1)sc1nc(-c3ccccc3)cn12	10µM*
CCc1cc(=O)n(CC(=O)Nc2cccc(Cl)c2C)c(N2CCOCC2)n1	-25%
O=C(c1cccc(Cl)c1)N1CCN(CCc2ccccn2)CC1	55%
Cc1ccc(NC(=O)C(=O)NCC(c2cccnc2)N2CCOCC2)cc1C (stereo not drawn)	-16%
O=[S+]1([O-])NCC2(CCN(Cc3cccc4ccccc34)C2)Nc2ccccc21 (stereo not drawn)	13µM*
OCC1(CC2CC2)CCCN(Cc2cccc(OCc3ccccn3)c2)C1 (stereo not drawn)	5.6µM*
COc1ccc(CC(=O)N(C)Cc2cccc(C(F)(F)F)c2)cc1	20%[44.1 µM]
Cc1ccc([S+](=O)([O-])c2nnn3c2nc(NC2CC2)c2ccccc23)cc1C	-20%
COc1ccccc1-c1nc2cnccn2c1NCCC(=O)Nc1cc(F)ccc1F	i
COc1ccc(CC(=O)N2CCC3(C2)C(=O)N(CCc2ccccc2)c2ccccc23)cc1 (stereo not drawn)	-9%
SMILES	Pf Dd2 inh
COc1ccccc1NC(=O)c1sc2cccc(Cl)c2c1Cl	42%
Cn1cnc(C(=O)NC2CCN(C(=O)N3CC4CC(C3)[C@H]3CCCC(=O)N3C4)CC2)c1 (stereo partly drawn)	i
O=C(CCc1nc(-c2ccccc2)no1)NC1CCCN(CCCc2ccccc2)C1 (stereo not drawn)	7.1µM*
O=C(Nc1cccc(Cl)c1Cl)c1ccc2c(c1)N(Cc1cccc(Cl)c1)C(=O)c1ccccc1S2=O (stereo not drawn)	66%[0.594 µM]
Cc1cccc(CN2CCn3c(nnc3[C@@H]3C[C@@H](O)CN3Cc3cccnc3)C2)c1	-16%
CNC(=O)C1CCN(C(=O)c2cc(COc3ccc4c(c3)OCO4)[nH]n2)C1 (stereo not drawn)	-8%
Cc1nn(-c2ccccc2)c2nc(C3CC3)cc(C(=O)Nc3cccc(F)c3)c12	10µM*
COc1ccccc1C(=O)N1CCC2(CC(C(C)C)=NO2)C1 (stereo not drawn)	14%
COc1cccc(-c2noc(-c3ccc(NCCn4cccn4)nc3)n2)c1OC	13µM*
CCOC(=O)c1ccc2c(c1)[C@@H]1C=CC[C@@H]1[C@H](c1cccc(OC)c1OC)N2	0.45µM*
Cc1ccccc1OCC(=O)Nc1ccc(-c2nc3ccccc3o2)cc1	i
CCc1ccc(NC(=O)CSc2nc(-c3ccc(C)cc3)nc3c2Cc2c(CO)cnc(C)c2O3)cc1	-27%
COc1cccc(-c2nc3c(c(SCc4ccccc4Cl)n2)Cc2c(CO)cnc(C)c2O3)c1	2%
COc1ccc(N2C(=O)CSC23C(=O)N(Cc2ccc(C)cc2)c2ccccc23)cc1Cl (stereo not drawn)	-19%
COc1ccc(C(=O)N2CCC(Cc3nc(-c4cnccn4)no3)CC2)cc1OC	i
O=C(NCCN1Cc2ccccc2OC(c2ccccc2F)C1)c1ccncc1 (stereo not drawn)	i
Cc1nccn1-c1ccc(NC(=O)C2CCCN(c3ncccc3C#N)C2)cc1 (stereo not drawn)	-26%
CCNC(=O)N(C1CC1)C1CCOC2(CCN(C(=O)Cc3ccccc3)CC2)C1 (stereo not drawn)	2%
